In PubChem BioAssay AID2098 (Broad Institute, 2009):
Out of some 300,000 compounds screened, about 2,300 (0.77%) were called active.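 Rule for the calls: active = more than half of replicate wells show activity change below -50%, luminescence cut by over half; inconclusive = some wells, but at most half, below -50%; inactive = no replicate well below -50%.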 The sample as a whole holds a higher share of actives than the screen did.

Experiment: HSF1 inhibitors in luciferase reporter cells, primary screen, cell-based, NIH3T3, luminescence (AID 2098);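 note: luciferase reports HSF-1 transcriptional activity via heat shock element; 0% = median of DMSO wells and -100% = zero luminescence signal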
Conditions: NIH3T3-HGL HSE-luciferase, MG132-induced, luminescence 8 h; stronger effect = lower value; screened at 7.5 µM (by protocol)

Activity change, negative = inhibition, active:
COc1ccc(-c2nc(-c3ccccc3)no2)c(OC)c1 -66.8%
Cc1ccsc1C(=O)OCC(=O)c1cc(C)n(CC2CCCO2)c1C (stereo unspecified) -88.5%
COc1ccccc1NC(=O)[C@H](COCc1ccccc1)NC(=O)OC(C)(C)C -65.5%
CCOC(=O)c1c(C)[nH]c2c1-c1ccccc1C(=O)C2=O -91.5%
COc1cccc(CN(C)CC2CCCN(CCc3ccc(Cl)cc3)C2)c1OC (stereo unspecified) -81.7%
CC1(OC(=O)CCc2ccccc2)C(=O)C=C2C=C(c3ccc(C#N)cc3)N(CCc3ccccn3)C=C2C1=O (stereo unspecified) -80.1%
CC[C@H]1CN2CCc3cc(OC)c(OC)cc3[C@@H]2C[C@@H]1C[C@H]1NCCc2cc(OC)c(OC)cc21 -74.7%
O=c1oc2ccccc2cc1-c1cn(-c2ccccc2)c(=S)[nH]1 -88.1%
COc1ccc(Nc2ncnc3ccc(Br)cc23)c(OC)c1 -71.5%
O=C(CS(=O)(=O)Cc1ccccc1)NCC1CCCO1 (stereo unspecified) -53.1%
CCOC(=O)N1CCN(C(=S)Nc2ccc(C)cc2C)CC1 -68.8%
CC1COc2ccccc2N1C(=O)c1ccc(F)cc1 (stereo unspecified) -77.4%
CCOc1cc(/C=N/NC(=O)c2cccc(S(=O)(=O)N3CCOCC3)c2)ccc1OCC(=O)N(C)C -64.3%
C=CCn1c(C)cc(C2=NNC(=NCC)SC2)c1C -77.6%
CCn1ccnc1CN(C)C(=O)c1cc(COc2ccc(Cl)cc2OC)on1 -51.9%
COC(=O)/C=C\C(=O)Nc1cccc([N+](=O)[O-])c1 -76.8%
COc1ccc(C(=O)NC(=S)N2CCNC(=O)C2CC(=O)OC(C)C)cc1 (stereo unspecified) -54.5%
O=C(O)CCn1c(O)c(C=C2N=c3ccccc3=N2)sc1=S -52.2%

Activity change, negative = inhibition, inactive:
CCC(=O)N(Cc1cc2cc(OC)ccc2[nH]c1=O)c1ccccc1C -6.72%
CCOC(=O)N1CCN(C(=O)c2ccccc2SCC(=O)NCC2CCCCC2)CC1 6.98%
COc1cccc(CNC(=O)CCCC(=O)Nc2cccc([N+](=O)[O-])c2)c1 -0.854%
COC(=O)C1=CN(C)C=C(C(=O)OC)C1c1ccc(Cl)cc1Cl 6.26%
COc1ccccc1C(=O)NC(=O)COC(=O)c1ccco1 -2.8%
CN(C(=O)c1cc2c(=O)n3ccccc3nc2s1)C1CCCCC1 23.2%
CCOc1ccc(N=C2NC(=O)S/C2=C\c2ccc(O)cc2)cc1 8.7%
c1ccc(-c2c[nH]c(-c3ccccc3)c2)cc1 -83.8%
O=C(NC(=S)Nc1ccccc1N1CCCCC1)c1ccc(F)cc1 -7.72%
CC(C)N(Cc1nnc(-c2ccc(Cl)cc2)o1)C(=O)C1=COCCO1 -0.126%
CCC(=O)N1CCc2cc(Br)c(S(=O)(=O)NCCN3CCCCC3CC)cc21 (stereo unspecified) -1.08%
COc1ccc(C(=O)NCC(c2ccco2)N2CCc3ccccc32)cc1OC (stereo unspecified) 2.71%
COc1ccc([C@@H]2[C@@H]3C(=O)N(C(C)(C)C)C(=O)[C@@H]3[C@]3(Cc4ccccc4)C(=O)N(c4cccc(Br)c4)C(=O)N23)cc1 -4.65%
COc1ccc(C)cc1NC(=O)CSc1nnc2ccc(-c3ccccn3)nn12 -4.51%
Cc1ccc(C)c(OCCC(=O)OCC(=O)NC(=O)NCc2ccccc2)c1 -6.76%
CC(=O)NC1CCN(CC(=O)Nc2nccs2)CC1 0.912%
O=C(Nc1cccc2c1CCCC2)c1ccc(F)cc1 -2.27%
COc1ccc(N(CC(=O)NC2CCCCC2)S(=O)(=O)c2c(C)[nH]c(=O)[nH]c2=O)cc1 4.32%
CC(Oc1ccc(F)cc1)C(=O)Nc1cc(S(=O)(=O)N2CCOCC2)ccc1N1CCN(C)CC1 (stereo unspecified) -4.5%
COC(=O)c1nc(NC(=O)c2ccc(Cl)cc2)n[nH]1 -3.56%
COC(=O)c1sc(NC(=O)c2ccc(OC)cc2OC)nc1C -40.1%
O=C(c1cc(-c2ccco2)nc2ccccc12)N(Cc1nnc(-c2ccc(Cl)cc2)o1)C1CC1 8.92%
Cc1ccc(S(=O)(=O)N(NC2=NS(=O)(=O)c3ccccc32)C(=O)c2ccccc2)cc1 -2.65%
Cc1ccccc1N1CC(C(=O)Nc2ccc(S(=O)(=O)N3CCCC3)cc2)CC1=O (stereo unspecified) -1.85%
COc1cc(/C=N/NC(=O)c2cc(C)n(-c3ccc(F)cc3)c2C)cc(OC)c1O -15.3%
Cc1ccc(S(=O)(=O)N(C)c2ccc(OCC(=O)OCc3ccc(C#N)cc3)cc2)cc1 -4.36%
Clc1ccc(Nc2ccc3ccccc3n2)cc1 6.43%
CCOC(=O)c1ccc(NC(=O)c2cccnc2)cc1 -6.35%
O=[N+]([O-])c1cccc(S(=O)(=O)NCc2ccccn2)c1 -1.49%
Cc1cc(C(=O)CCl)c(C)n1CC1COc2ccccc2O1 (stereo unspecified) 19.5%
CC1COc2ccccc2N1S(=O)(=O)c1ccccc1 (stereo unspecified) -6.19%
COc1ccc(C(=O)N(Cc2ccccc2)c2ccc(C)cc2)cc1S(=O)(=O)N1CCOCC1 4.46%
Cc1cccc(C(=O)Nc2ccccc2N2CCN(c3ccc(F)cc3)CC2)c1 -1.05%
Cc1cc(C(=O)Cn2cnc3cc([N+](=O)[O-])ccc3c2=O)c(C)n1CC1CCCO1 (stereo unspecified) 3.88%
O=C(CCN1C(=O)C2CCCCC2C1=O)Nc1ccc(OC(F)F)cc1 (stereo unspecified) 5.73%
Cc1cccc(C(=O)NCc2nnc(SC(C)C(=O)Nc3nnc(C)s3)n2C)c1 (stereo unspecified) -1.96%
COc1ccccc1Cc1nc(-c2ccc(C)cc2)no1 12%
COc1ccc(CNC(=O)C2CCCC2)cc1 -0.797%
Cc1nccn1CC(=O)N/N=C/c1ccc(O)c(O)c1 2.17%
Cc1ccc(S(=O)(=O)N2CCOCC2)cc1C(=O)Nc1ccccc1N1CCCC1 3.38%
CCOc1ccc(NC(=O)CN(C)C(=O)COc2cccc(CC)c2)cc1OCC 3.71%
O=C(COc1ccccc1Cl)Nc1ccccc1C(=O)NC1CC1 6.98%
C=CCOc1ccc(/C=C/C(=O)OC(C)C(=O)Nc2ccc(NC(C)=O)cc2)cc1 (stereo unspecified) 12.2%
COC(=O)CCCC1=CC2=CC(=O)C(C)(OC(=O)c3cccs3)C(=O)C2=CN1CC1CC1 (stereo unspecified) -2.87%
O=C(CSc1nn(-c2ccc(F)cc2)c(=S)s1)NC1CCS(=O)(=O)C1 (stereo unspecified) 2.24%
O=C(O)c1cc(Cl)c(Cl)cc1C(=O)Nc1cccc2ncccc12 15.1%
O=C(NCc1ccccc1)c1ccc(CNc2c(N3CCCC3)c(=O)c2=O)cc1 -3.59%
NS(=O)(=O)c1ccc(CCNC(=O)CN2C(=O)c3ccccc3S2(=O)=O)cc1 -3.35%
CC(=O)c1ccc(S(=O)(=O)Nc2ccc(-c3ccc4nncn4n3)cc2)cc1 2.56%
COc1cc(C(=O)NN(CCC#N)C2=NS(=O)(=O)c3ccccc32)cc(OC)c1OC -1.4%
Cc1cccc(N2CCN(C(c3ccc(N(C)C)cc3)c3nnnn3C(C)(C)C)CC2)c1C (stereo unspecified) -2.19%
CCOc1ccc(S(=O)(=O)Nc2cccc(C(=O)NCC3(N4CCCCC4)CCCCC3)c2)cc1 -3.29%
Cc1cc(C)c(-c2csc(NC(=O)CCCc3nc4ccccc4c(=O)[nH]3)n2)c(C)c1 -1.35%
Cc1cc(C(=O)CCC(=O)NNC(=O)c2ccccc2O)c(C)s1 1.38%
COc1cc(C(=O)N(C)Cc2cccc(OC)c2OC)ccc1OCC(=O)Nc1cccc(C(F)(F)F)c1 -3.36%
Cc1cccc(CS(=O)(=O)c2ncc(Cl)c(C(=O)Nc3ccc(F)cc3)n2)c1 13.2%
O=C(NCc1cccs1)C1CCN(S(=O)(=O)c2ccc(Cl)cc2)CC1 4.22%
Cn1c(-c2sc3cc(C(F)(F)F)cnc3c2-c2ccccc2)n[nH]c1=S -4.57%
COC(=O)CCCC1=CC2=CC(=O)C(C)(OC(=O)c3cccs3)C(=O)C2=CN1c1cccc(C#N)c1 (stereo unspecified) 0.873%
O=C(Cc1ccc(Cl)cc1)NC1CCS(=O)(=O)C1 (stereo unspecified) 0.993%
O=C(COC(=O)c1ccccc1SCC(=O)N1CCCC1)Nc1ccccc1OC(F)F 7.03%
CCn1cc(CN2CCC(C(=O)Nc3cccc(-c4cccc(Cl)c4)c3)CC2)cn1 13.5%
Cc1ccc(CN2CCN(c3ccccc3Cl)CC2)o1 -5.3%
COc1ccc(Br)cc1/C=N/NC(=O)c1cccc(S(=O)(=O)N2CCOCC2)c1 -2.38%
Cc1cc(Br)ccc1NC(=O)CN(C)C(=O)CN1C(=O)NC2(CCCC2)C1=O -4.3%
CC(C)(C)C(=O)COC(=O)c1cc(S(=O)(=O)N2CCCCC2)ccc1N1CCOCC1 0.13%
CCc1ccnc(NC(=O)Nc2ccc(OCc3ccccc3)cc2)c1 -11.4%
CCOC(=O)CSc1nnc(-c2ccncc2)o1 -9.32%
CCCCn1c(N)c(N(CCOC)C(=O)c2cccc(OCc3ccccc3)c2)c(=O)[nH]c1=O -6.51%
COc1ccc(NC(=O)c2cc(-c3ccc(C)o3)nc3ccccc23)cc1 8.98%
COC(=O)C1=C(C)Nc2ncnn2C1c1ccco1 (stereo unspecified) 0.145%
CN1CCN(C2Cc3ccc(Cl)cc3Sc3ccc(F)cc32)CC1 (stereo unspecified) -0.795%
Cc1ccc(NC(=O)CSc2nc(=O)n(CCN(C)C)c3c2CCCC3)c(C)c1 -5.63%
